The source made the active and inactive calls. Rule for the calls: active = hit-call score of the fitted dose curve at least 0.9, where 1 is the maximum; inactive = score below 0.9.
Legend:
Settings in all cases: mRNA level, 48 h; actives raise or lower the signal
[1] = read-out: sulfotransferase 2A1 (SULT2A1), SULT2A1 (gene 6822); test: LTEA_HepaRG_SULT2A1: Life Technologies and Expression Analysis (LTEA) Assay for sulfotransferase 2A1 (SULT2A1) using HepaRG (AID 2283531)
Summary of the method: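 HepaRG human liver cells, 48 h exposure in serum-free induction medium to 8 half-log concentrations topping at 100 µM (0.5% DMSO), duplicate wells. SULT2A1 mRNA measured by TaqMan qRT-PCR, normalized to ACTB/GAPDH/POLR2A; bidirectional fit against DMSO.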

[2] = read-out: Transforming Growth Factor (TGFA), TGFA (gene 7039); test: LTEA_HepaRG_TGFA: Life Technologies and Expression Analysis (LTEA) Assay for Transforming Growth Factor (TGFA) using HepaRG (AID 2283532)
Summary of the method: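 HepaRG (human liver line), 48 h exposure, 8 conc. half-log down from 100 uM, 0.5% DMSO vehicle, duplicates; serum-free induction medium. TGFA mRNA by TaqMan qRT-PCR, ACTB/GAPDH/POLR2A normalization; gain/loss fit vs DMSO.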

[3] = read-out: Transforming Growth Factor (TGFB1), TGFB1 (gene 7040); test: LTEA_HepaRG_TGFB1: Life Technologies and Expression Analysis (LTEA) Assay for Transforming Growth Factor (TGFB1) Transporter using HepaRG (AID 2283533)
Summary of the method: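 Differentiated HepaRG cells exposed 48 hr in serum-free induction medium to eight half-log concentrations up to 100 uM (0.5% DMSO), duplicate; TGFB1 mRNA by TaqMan qRT-PCR normalised to ACTB, GAPDH, POLR2A; bidirectional fit against DMSO.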

TIMP1, TIMP1 (gene 7076) = test: LTEA_HepaRG_TIMP1: Life Technologies and Expression Analysis (LTEA) Assay for TIMP1 using HepaRG (AID 2283534);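 note: TaqMan qRT-PCR signal normalized to ACTB GAPDH and POLR2A housekeeping genes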
Summary of the method: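 Differentiated HepaRG cells exposed 48 h in serum-free induction medium, duplicates, eight half-log concentrations from 100 uM in 0.5% DMSO. TIMP1 mRNA by qRT-PCR normalized to ACTB, GAPDH, POLR2A; bidirectional fitting against DMSO.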

[4] = read-out: Tumor necrosis factor receptor 1 (TNFRSF1A), TNFRSF1A (gene 7132); test: LTEA_HepaRG_TNFRSF1A: Life Technologies and Expression Analysis (LTEA) Assay for Tumor necrosis factor receptor 1 (TNFRSF1A) using HepaRG (AID 2283535)
Summary of the method: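 Differentiated HepaRG cells in serum-free induction medium, exposed 48 h in duplicate to 8 half-log concentrations up to 100 uM in 0.5% DMSO. TNFRSF1A mRNA by Fluidigm TaqMan qRT-PCR, normalized to ACTB, GAPDH, POLR2A; bidirectional fit.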

[5] = read-out: Thyroid Hormone Responsive (THRSP), THRSP (gene 7069); test: LTEA_HepaRG_THRSP: Life Technologies and Expression Analysis (LTEA) Assay for Thyroid Hormone Responsive (THRSP) using HepaRG (AID 2283536)
Summary of the method: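 mRNA induction or loss relative to 0.5% DMSO vehicle was fitted bidirectionally across an eight-point curve whose highest exposure was 100 uM. Human HepaRG liver cells received chemicals in duplicate over 48 h before RNA extraction.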

[6] = read-out: Cellular tumor antigen p53 (Homo sapiens) (UniProt P04637); test: LTEA_HepaRG_TP53: Life Technologies and Expression Analysis (LTEA) Assay for Tumor Protein P53 (TP53) using HepaRG (AID 2283537)
Summary of the method: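 TP53 transcript measured by qRT-PCR, normalized to three housekeeping genes, after 48 h treatment of human HepaRG cultures with chemicals from 100 uM downward in half-log steps (0.5% DMSO vehicle, serum-free induction medium). Up- or down-regulation fitted against DMSO.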

[7] = read-out: UDP glucuronosyltransferase (UGT1A1), UGT1A1 (gene 54658); test: LTEA_HepaRG_UGT1A1: Life Technologies and Expression Analysis (LTEA) Assay for UDP glucuronosyltransferase (UGT1A1) using HepaRG (AID 2283538)
Summary of the method: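 Human liver HepaRG cultures receive test chemical for 48 h, up to 100 uM in 0.5% DMSO, with phenobarbital induction controls. UGT1A1 mRNA is measured by qRT-PCR and normalized to ACTB, GAPDH and POLR2A.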

[8] = read-out: UDP glucuronosyltransferase (UGT1A6), UGT1A6 (gene 54578); test: LTEA_HepaRG_UGT1A6: Life Technologies and Expression Analysis (LTEA) Assay for UDP glucuronosyltransferase (UGT1A6) using HepaRG (AID 2283539)
Summary of the method: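 Differentiated HepaRG cells, ~100,000/well, were exposed for 48 h in serum-free induction medium with 0.5% DMSO to 8-point half-log series topping at 100 uM, in duplicate. mRNA measured by Fluidigm TaqMan qRT-PCR, normalized to ACTB, GAPDH and POLR2A.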

Measured: AC50

Cellular tumor antigen p53 (Homo sapiens), sequence (P04637 whole entry, looked up): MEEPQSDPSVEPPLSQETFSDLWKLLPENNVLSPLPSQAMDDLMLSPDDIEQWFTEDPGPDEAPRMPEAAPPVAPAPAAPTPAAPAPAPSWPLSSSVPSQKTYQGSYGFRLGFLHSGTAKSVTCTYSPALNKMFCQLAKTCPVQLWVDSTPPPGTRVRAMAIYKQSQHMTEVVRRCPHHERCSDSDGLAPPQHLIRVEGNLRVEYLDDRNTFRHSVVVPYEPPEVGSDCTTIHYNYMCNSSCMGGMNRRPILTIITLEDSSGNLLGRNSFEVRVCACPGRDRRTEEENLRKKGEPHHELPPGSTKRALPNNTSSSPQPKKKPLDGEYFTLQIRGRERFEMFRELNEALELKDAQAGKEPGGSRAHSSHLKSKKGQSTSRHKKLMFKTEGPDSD

CCN(CC)C(=O)C(C)Oc1cccc2ccccc12 (stereo unspecified)
active: [7] 12.9 µM
inactive: all other assays above

CCCCC(C#N)(Cn1cncn1)c1ccc(Cl)cc1 (stereo unspecified)
active: [3] 50 µM | [5] 25 µM | [7] 12.2 µM
inactive: all other assays above

CC(C)C1(C)N=C(c2ncccc2C(=O)O)NC1=O (stereo unspecified)
inactive: all assays above

CCCC(=NOCC)C1=C(O)CC(CC(C)SCC)CC1=O (stereo unspecified)
active: [7] 50.2 µM
inactive: all other assays above

COc1cc(OC)nc(NC(=O)NS(=O)(=O)c2ncccc2OCC(F)(F)F)n1
inactive: all assays above

CCOC(=O)C(C)OC(=O)c1cc(Oc2ccc(C(F)(F)F)cc2Cl)ccc1[N+](=O)[O-] (stereo unspecified)
active: [5] 28.4 µM | [7] 8.94 µM
inactive: all other assays above

CC(C)N1C(=O)N(c2ccccc2)CSC1=NC(C)(C)C
active: [1] 96.5 µM | [2] 79.4 µM | [6] 76.2 µM | [7] 88.8 µM | [8] 85.1 µM
inactive: [3] | TIMP1, TIMP1 (gene 7076) | [4] | [5]

O=P(O)(O)CCCl
active: [6] 0.254 µM
inactive: all other assays above

C=CCOC(=O)C(C)(C)OC(=O)c1cc(-n2c(=O)cc(C(F)(F)F)n(C)c2=O)ccc1Cl
active: [7] 23.1 µM
inactive: all other assays above

CNC(=O)N(C)c1nnc(C(C)(C)C)s1
inactive: all assays above

Nc1c(Cl)c(F)nc(OCC(=O)O)c1Cl
inactive: all assays above

COP(=O)(OC)O/C(C)=C/C(=O)N(C)C
inactive: all assays above

Cc1cc(C)nc(Nc2ccccc2)n1
active: [7] 68.6 µM
inactive: all other assays above

Nc1cnn(-c2ccccc2)c(=O)c1Cl
active: [7] 50 µM
inactive: all other assays above

CC1(C)CON(Cc2ccccc2Cl)C1=O
active: [7] 9.92 µM
inactive: all other assays above

CCC(C)n1c(=O)[nH]c(C)c(Br)c1=O (stereo unspecified)
active: [1] 24.9 µM | [5] 18.5 µM | [7] 5.95 µM
inactive: all other assays above

CCOc1nc(C(Cl)(Cl)Cl)ns1
active: [2] 1.14 µM | [3] 0.687 µM | [5] 1.06 µM | [6] 1.01 µM
inactive: all other assays above

CS(=O)(=O)c1cc(C(F)(F)F)ccc1C(=O)c1cnoc1C1CC1
inactive: all assays above

CCOP(=O)(OCC)Oc1nc(Cl)c(Cl)cc1Cl
active: [1] 75.9 µM | [5] 84.2 µM
inactive: all other assays above
